These results are taken from PubChem BioAssay (NCATS).

Where “and” joins values, the source holds several entries; their conditions need not be identical. Identical values can stand only once. Records with an inconclusive call do not appear. A structure can be active in one record and inactive in another. Calls of active or inactive are those of the source. The call rests on the fitted dose curve; in most records, active means well fitted curve in the direction sought with a large enough effect; inconclusive means small, poorly fitted or top-dose-only effect, or another doubt; inactive means no such curve, though single readings can be large; an effect the other way counts as inactive or inconclusive.

One assay concerns HeLa. Nature of the assay: Primary qHTS to identify gynecologic anti-cancer compounds using libraries of approved drugs and bioactive compounds (AID 1345084). Further: nearly all actives have a fitted effect of over 55% in size. The settings on record: Gynecologic cancer cell panel viability, ATPlite luminescence, 48 h; series mostly up to 57.5 µM. The method, boiled down:
(§1)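 Five-concentration response, 48 h; readout is ATP-driven luciferase luminescence.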

The next assay deals with Hek293T. The assay is described as above. Conditions: Gynecologic cancer cell panel viability, ATPlite luminescence, 48 h, control line for the selectivity index; series mostly up to 57.5 µM. The method in brief:
as §1

For a further assay, the system named is JEG-3. The assay is described as above. Conditions: Gynecologic cancer cell panel viability, ATPlite luminescence, 48 h; series mostly up to 57.5 µM. The method, boiled down: as §1
For orientation: In ATP-based viability assays light output follows the ATP content of the culture.

For a further assay, the system named is OV90. Described as above. Conditions: Gynecologic cancer cell panel viability, ATPlite luminescence, 48 h; series mostly up to 57.5 µM. The method in brief: as §1
The subject of the next assay is PA-1. The assay is described as above. The settings on record: Gynecologic cancer cell panel viability, ATPlite luminescence, 48 h; series mostly up to 57.5 µM. The method, boiled down: as §1
In a further assay the test system is SKOV3. The assay is described as above. The settings on record: Gynecologic cancer cell panel viability, ATPlite luminescence, 48 h; series mostly up to 57.5 µM. The method, boiled down: as §1
The test system of another assay is Tov-21-G. The assay is described as above. The settings on record: Gynecologic cancer cell panel viability, ATPlite luminescence, 48 h; series mostly up to 57.5 µM. The method in brief:
as §1

In a further assay the test system is Tov112D. The assay is described as above. Conditions: Gynecologic cancer cell panel viability, ATPlite luminescence, 48 h; series mostly up to 57.5 µM. The method in brief: as §1
The nature of assay [1]: Drug repurposing screens with cells derived from glioblastoma tumor samples (AID 1345199). Further: nearly all actives have a fitted effect of over 40% in size. The settings on record: GBM patient neurospheres viability, ATP luminescence, 48 h. The method in brief:
(§2)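 Four patient lines of CD133+ GBM neurospheres were screened at several concentrations; hits were retested in those lines plus three slower-growing GBM lines, using 48-hour treatment and ATP-based viability.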

Another assay deals with astro. Described as above. Conditions: viability, ATP luminescence, 48 h; series mostly up to 45.9 µM. The method, boiled down: as §2
The mark [2] stands for this setting: at 45.9 µM (top of the series), tumour line B.
Setting [3] is: at 46.1 µM (top of the series), tumour line C.
Setting [4] is: at 45.9 µM (top of the series), tumour line D.
Where [5] appears, read: at 46 µM (top of the series), tumour line A.
On the % scale 0 is the no-effect control and ±100 the full control effect; potency means the concentration at half of the fitted maximal effect.

For `CN1CCCCC1CCN1c2ccccc2Sc2ccc(S(C)=O)cc21` (stereo unspecified), the Potency result with HeLa, with Hek293T, with JEG-3, with OV90, with PA-1 and in the assay on SKOV3 was “inactive” each time. Besides, the Potency result with Tov-21-G, in the assay on Tov112D and in the assay on astro was “inactive” in each case. The activity, negative = cell killing was -8.07% (inactive) in assay [1] (setting [2]); -16.7% (inactive) and 11.5% (inactive) in assay [1] (setting [3]).

For the compound `CN1CCC[C@@H]1Cc1c[nH]c2ccc(CCS(=O)(=O)c3ccccc3)cc12`, the Potency entry in the assay on HeLa, with Hek293T, with JEG-3, in the assay with OV90, in the assay with PA-1 and in the assay with SKOV3 was “inactive” each time. The Potency result with Tov-21-G, in the assay with Tov112D and in the assay with astro was “inactive” each time. Also, the activity, negative = cell killing in assay [1] (setting [2]) was -21.2% (inactive). Besides, in assay [1] (tumour line A), the Potency is 14.1 µM (active).

Regarding `O=S(=O)(O)c1cc(I)c(O)c2ncccc12`, the Potency entry in the assay on HeLa, with Hek293T, with JEG-3, with OV90, in the assay on PA-1 and in the assay with SKOV3 was “inactive” in each case. Moreover, the Potency result in the assay on Tov-21-G, in the assay on Tov112D and with astro was “inactive” throughout. Moreover, the activity, negative = cell killing is -21.6% (inactive) in [1] (setting [2]) and -2.75% (inactive) in assay [1] (setting [4]).

On to `CCCc1c(OCCCCc2nn[nH]n2)ccc(C(C)=O)c1O`, for which the Potency entry in the assay on HeLa, in the assay with Hek293T, in the assay with JEG-3, with OV90, with PA-1 and with SKOV3 was “inactive” each time. Besides, the Potency entry in the assay with Tov-21-G and with Tov112D was “inactive” in each case. In addition, in the assay with astro, the Potency is 25.1 µM (active).

As to `CCN(CC)CCSC(=O)C(c1ccccc1)c1ccccc1`, the Potency entry in the assay on HeLa, in the assay with Hek293T, in the assay on JEG-3, in the assay with OV90, in the assay with PA-1 and in the assay with SKOV3 was “inactive” each time. Further, the Potency result in the assay with Tov-21-G, with Tov112D and with astro was “inactive” throughout. In addition, the activity, negative = cell killing in assay [1] (setting [2]) was -17.9% (inactive) and -28.9% (inactive).

As for `CC(=O)Oc1ccc(C2(c3ccc(OC(C)=O)cc3)C(=O)Nc3ccccc32)cc1`, the Potency result with HeLa, in the assay on Hek293T, in the assay on JEG-3, with PA-1 and with SKOV3 was “inactive” each time. In the assay with OV90, the Potency was 8.91 µM (active). Also, the activity, negative = cell killing in assay [1] (setting [2]) was 0.963% (inactive) and -11% (inactive); in assay [1] (setting [4]), -19.5% (inactive) and -4.76% (inactive); in assay [1] (setting [3]) it was -13% (inactive) and -13.5% (inactive).

For the compound `CCC(=O)Nc1ccc(O)cc1`, the Potency entry in the assay on HeLa, in the assay with Hek293T, in the assay with JEG-3, in the assay on OV90, in the assay on PA-1 and in the assay on SKOV3 was “inactive” throughout. In addition, the Potency entry in the assay with Tov-21-G, in the assay with Tov112D and in the assay on astro was “inactive” in each case.

On to `CNCC(O)c1ccc(O)c(O)c1` (stereo unspecified), for which the Potency result in the assay on HeLa, with Hek293T, in the assay on JEG-3, with OV90, with Tov-21-G and in the assay on Tov112D was “inactive” each time. The Potency with SKOV3 was 28.2 µM (active).

On to `CC(CN(C)C)CN1c2ccccc2CCc2ccccc21` (stereo unspecified), for which the Potency result with HeLa, in the assay with Hek293T, in the assay on JEG-3, in the assay with PA-1, in the assay with SKOV3 and in the assay on Tov-21-G was “inactive” each time. For the same compound, the Potency result with Tov112D and with astro was “inactive” each time. The activity, negative = cell killing in assay [1] (at 20 µM (top of the series), tumour line C) is -0.604% (inactive); in assay [1] (at 21.2 µM (top of the series), tumour line B), -19% (inactive). In addition, in assay [1] (tumour line A), the Potency was 6.31 µM (active).

As to `NC(=O)c1ncn([C@@H]2O[C@H](CO)[C@@H](O)[C@H]2O)n1`, the Potency result in the assay with HeLa, in the assay on Hek293T, in the assay with JEG-3, with Tov112D and in the assay on astro was “inactive” each time. The activity, negative = cell killing was -11% (inactive) in assay [1] (setting [2]), -8.98% (inactive) in [1] (setting [4]), -27.6% (inactive) in assay [1] (setting [5]) and -10.2% (inactive) in assay [1] (setting [3]).

In the case of `CN1CCN(C2Cc3ccccc3Sc3ccc(Cl)cc32)CC1` (stereo unspecified), the Potency result in the assay with HeLa, in the assay with Hek293T, in the assay with JEG-3, in the assay on PA-1, in the assay on Tov-21-G and with Tov112D was “inactive” in each case. Besides, the Potency in the assay with astro was 22.4 µM (active).

On to `Cc1cc(N)c2ccccc2[n+]1CCCCCCCCCC[n+]1c(C)cc(N)c2ccccc21`, for which the Potency entry in the assay with HeLa, in the assay with JEG-3 and with Tov112D was “inactive” each time. Moreover, in the assay on PA-1, the Potency was 22.4 µM (active).

Take `CC(C(O)c1ccc(O)cc1)N1CCC(Cc2ccccc2)CC1` (stereo unspecified): the Potency entry in the assay with HeLa, in the assay on Hek293T, with JEG-3, in the assay on PA-1, in the assay with SKOV3 and with Tov-21-G was “inactive” throughout. Further, the Potency entry in the assay on Tov112D and in the assay with astro was “inactive” in each case. The activity, negative = cell killing in [1] (setting [3]) is -15.9% (inactive). Moreover, the Potency in [1] (tumour line A) is 2.82 µM (active); in assay [1] (tumour line B) it was 35.5 µM (active); in assay [1] (tumour line D), 12.6 µM (active).

On to `CC(C)c1c(C(=O)Nc2ccccc2)c(-c2ccccc2)c(-c2ccc(F)cc2)n1CC[C@@H](O)C[C@@H](O)CC(=O)O`, for which the Potency result in the assay with HeLa, in the assay on Hek293T, in the assay on JEG-3, in the assay on OV90, with SKOV3 and in the assay with Tov-21-G was “inactive” throughout. Further, the Potency entry in the assay on Tov112D is “inactive”. Also, the Potency in the assay on astro is 11.2 µM (active).

Consider `CCCCN(CCCC)CC(O)c1cc(Cl)cc2c1-c1ccc(Cl)cc1/C2=C/c1ccc(Cl)cc1` (stereo unspecified), for which the Potency entry with HeLa, in the assay with Hek293T, with JEG-3, with PA-1, in the assay with Tov-21-G and in the assay on Tov112D was “inactive” in each case. Moreover, the Potency entry in the assay on astro is “inactive”.

As for `NC(=O)N/N=C/c1ccc([N+](=O)[O-])o1`, the Potency in the assay with HeLa is 31.6 µM (active); in the assay with SKOV3, 14.1 µM (active) and inactive; in the assay on Tov-21-G, 39.8 µM (active) and inactive. The Potency entry in the assay on Hek293T, in the assay with OV90, with PA-1, with Tov112D and with astro was “inactive” throughout. Moreover, the activity, negative = cell killing in assay [1] (setting [2]) was 2.52% (inactive); in [1] (setting [4]) it was -11.8% (inactive); in assay [1] (setting [5]), -13.9% (inactive); in [1] (setting [3]), 14.2% (inactive).

For the compound `OCc1cc(C(O)CNCCCCCCOCCCCc2ccccc2)ccc1O` (stereo unspecified), the Potency result in the assay with HeLa, in the assay with JEG-3, with Tov-21-G and in the assay with Tov112D was “inactive” in each case. For the same compound, the activity, negative = cell killing in [1] (setting [3]) was 2.29% (inactive). In addition, the Potency in assay [1] (tumour line A) was 7.08 µM (active); in assay [1] (tumour line B) it was 20 µM (active); in assay [1] (tumour line D), 20 µM (active); in the assay on astro it was 11.2 µM (active).

Regarding `COCCOC(=O)C1=C(C)NC(C)=C(C(=O)OC/C=C/c2ccccc2)C1c1cccc([N+](=O)[O-])c1` (stereo unspecified), the Potency entry in the assay with HeLa, with JEG-3, with OV90, with Tov-21-G and in the assay with Tov112D was “inactive” throughout. The activity, negative = cell killing in assay [1] (setting [2]) was 2.48% (inactive). For the same compound, the Potency was 3.55 µM (active) in [1] (tumour line A), 18.4 µM (active) in assay [1] (tumour line C) and 12.6 µM (active) in assay [1] (tumour line D).

For the compound `CN(C)CCC=C1c2ccccc2CCc2ccccc21`, the Potency result with HeLa, with JEG-3, in the assay with PA-1, in the assay on SKOV3, in the assay on Tov-21-G and with Tov112D was “inactive” in each case.
